Screening results (PubChem BioAssay)
TDP1 cell CPT – growth inhibition of DT40 Tdp1-/-;hTDP1 cells with camptothecin (screen for TDP1 inhibitors); chicken DT40 Tdp1-/-;hTDP1 cells + 20 nM CPT, ATP luminescence, 48 h; Potency, µM (top dose mostly 46.2 µM), hits mostly inhibitors; 420,000 compounds, 12% hits; AID 686979; note: nearly all actives have a fitted effect of over 55% in size
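Cell growth measured by CellTiter-Glo luminescence after a minimum 48 h, 37 C compound exposure with 20 nM CPT in Tdp1-knockout DT40 cells stably expressing hTDP1, seeded 400/well; qHTS titration format.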
TDP1 block – inhibitors of human tyrosyl-DNA phosphodiesterase TDP1. Q9NUW8. 350,000 compounds, 0.28% hits. recombinant TDP1, AlphaScreen DNA substrate cleavage. Potency, µM (titrated, usually from 130 µM), usual class: inhibitors; note: nearly all actives have a fitted effect of over 40% in size
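E. coli-derived human Tdp1, 1 nM final. Cpd preinc 15 min RT; substrate 15 nM final, 5 min RT; AS bead mix 10 ug/ml final, 10 min RT. Signal loss = tyrosine-FITC cleavage. No-enzyme wells = max signal.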
RORgamma inh – inhibitors of mouse ROR gamma transcriptional activity; 310,000 compounds, 5.4% hits; P51450; AID 2551; Drosophila S2 Gal4-RORgamma UAS-luciferase reporter, 20 h; Potency, µM (titrated, usually from 53.6 µM), actives largely listed as inhibitors; note: nearly all actives have a fitted effect of over 60% in size
Target sequence (P51450 whole entry, looked up, the tested form may be a part): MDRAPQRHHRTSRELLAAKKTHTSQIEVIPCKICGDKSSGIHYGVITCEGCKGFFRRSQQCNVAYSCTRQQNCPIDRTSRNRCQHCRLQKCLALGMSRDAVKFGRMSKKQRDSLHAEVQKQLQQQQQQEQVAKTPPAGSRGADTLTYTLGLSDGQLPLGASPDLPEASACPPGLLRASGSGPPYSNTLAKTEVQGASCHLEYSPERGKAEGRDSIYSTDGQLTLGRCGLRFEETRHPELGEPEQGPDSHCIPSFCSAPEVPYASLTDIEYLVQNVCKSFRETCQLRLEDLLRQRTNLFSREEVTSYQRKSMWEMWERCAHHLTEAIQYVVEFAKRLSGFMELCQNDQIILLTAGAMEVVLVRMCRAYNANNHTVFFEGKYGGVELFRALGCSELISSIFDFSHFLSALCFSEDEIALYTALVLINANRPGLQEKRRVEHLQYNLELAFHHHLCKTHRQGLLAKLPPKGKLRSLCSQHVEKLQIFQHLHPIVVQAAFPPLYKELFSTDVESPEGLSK
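Luminescence from a UAS-regulated Photinus luciferase reporter in stably transfected Drosophila Schneider cells is measured; decreased signal marks ROR gamma inhibition. Fusion expression is induced by 700 uM copper sulfate for 20 hr.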
DT40 TDP1 no CPT – qHTS for Inhibitors of human tyrosyl-DNA phosphodiesterase 1 (TDP1): qHTS in cells in absence of CPT; DT40 Tdp1-/- hTDP1 cells, no CPT, ATP luminescence, 48 h; Potency, µM (highest dose often 46.2 µM), actives largely listed as inhibitors; 420,000 compounds, 15% hits; note: nearly all actives have a fitted effect of over 55% in size
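A cellular qHTS used chicken DT40 cells lacking endogenous Tdp1 but carrying stably transfected human TDP1. Compounds were applied without camptothecin, and cell growth kinetics were judged by ATP-dependent luminescence after ≥48 hr.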
VP16 counter – Gal4-VP16 reporter inhibition counter-screen; Drosophila S2 Gal4-VP16 UAS-luciferase, luminescence, 20 h; Potency, µM (titrated, usually from 53.6 µM), most hits filed as inhibitors; 310,000 compounds, 3.5% hits;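 note: Gal4-VP16 expression switched on by copper sulfate through the metallothionein promoter; nearly all actives have a fitted effect of over 50% in size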
A number is an active result; n = inactive; u = inconclusive; x = not tested or not shown; [ ] = remark or other dose. The list is not random: actives were taken first. Their share in the collection is about 19%. Calls come from the whole dose curve; as a rule, active = well fitted curve in the direction sought with a large enough effect; inconclusive = small, poorly fitted or top-dose-only effect, or another doubt; inactive = no such curve, though single readings can be large; an effect the other way counts as inactive or inconclusive.

SMILES	TDP1 cell CPT	TDP1 block	RORgamma inh	DT40 TDP1 no CPT	VP16 counter
COC(=O)c1cc(OC)c(OC)cc1NC(=S)N1CCN(c2ccccn2)CC1	n	n	11.2µM	u	n
Cc1ccc(S(=O)(=O)N2CCOc3ccccc32)c(C)c1NS(C)(=O)=O	u	x	n	u	n
C#CC(C)(C)NS(=O)(=O)c1cc(-c2nnc(Nc3ccc(C)cc3)c3ccccc23)ccc1C	21µM	n	x	u	x
O=C(Cc1ccccc1)Nc1cccc(-c2nnc(-c3ccco3)o2)c1	u	n	n	14.6µM	n
N#CCC(=O)N/N=C1\CCCCC1C1CCCCC1 (stereo not given)	n	n	n	n	n
Cc1ccc(S(=O)(=O)N(C)c2ccccc2C(=O)Nc2ccc3c(c2)OCCO3)cc1	u	n	n	u	n
COc1ccc(OC)c(C2C(C(C)=O)=C(O)C(=O)N2c2ccc(F)cc2)c1 (stereo not given)	n	n	n	n	n
c1ccc(OCCn2cnc3ccccc32)cc1	u	n	n	u	n[0.365 µM]
O=C(Nc1ccc(N2CCN(C(=O)c3ccccc3)CC2)c(Cl)c1)c1ccco1	16.4µM	n	n	13µM	u
CCN(C(=O)C1CCN(S(=O)(=O)c2cc(Br)cc3c2N(C(C)=O)CC3)CC1)c1cccc(C)c1	u	n	x	23.1µM	x
COCC(C)n1c(C)cc(C(=O)CSc2ncccn2)c1C (stereo not given)	n	n	n	n	n
